Source: PubChem BioAssay (National Center for Advancing Translational Sciences (NCATS))
FUS yeast rescue: suppressors of FUS proteinopathy in yeast. S. cerevisiae FUS-expressing, growth rescue, OD600, 24 h. Potency, µM (titrated, usually from 76.6 µM), usual class: activators. 390,000 compounds, 0.24% hits. AID 1347120; note: nearly all actives have a fitted effect of over 55% in size
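Cultures pregrown in 2.5% raffinose medium are shifted to minimal medium containing 2% galactose to express toxic FUS. Compounds are tested at several concentrations. After 24hr at 30C, growth is quantified at 600 nm absorbance.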
TDP-43 yeast inh: rescues yeast growth from TDP-43 toxicity; TDP-43 expressing yeast growth rescue, BacTiter-Glo, 24 h; Potency, µM (highest dose often 46.1 µM), usual class: activators; 410,000 compounds, 1.8% hits; note: nearly all actives have a fitted effect of over 50% in size
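Yeast cells expressing TDP-43 under galactose induction are exposed to compounds for 24 hr at 30 deg C. BacTiter-Glo luminescence measures growth, so protective compounds score as activators.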
Abeta yeast res: restores growth of yeast expressing A-beta42 peptide. yeast expressing A-beta42, growth rescue, OD600, 48 h; response scale: 0% DMSO, 100% iron-clioquinol control. Potency, µM (series often up to 46.1 µM), most hits filed as activators. 410,000 compounds, 0.063% hits; note: nearly all actives have a fitted effect of over 55% in size
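Growth rescue measured by 600 nm absorbance after 48 h yeast culture at 30 C with compound. Values normalized between DMSO and an equimolar ferric chloride plus clioquinol control.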
aSyn yeast inh: inhibitors of alpha-synuclein toxicity in yeast. Yeast expressing alpha-synuclein, growth rescue, BacTiter-Glo, 24 h. Potency, µM (top dose mostly 46.1 µM), most hits filed as activators. 370,000 compounds, 0.14% hits. AID 652106; note: nearly all actives have a fitted effect of over 65% in size
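Screening used galactose-induced yeast with toxic alpha-synuclein levels, exposed to compound for 24 hr at 30 deg C. Cell growth, read with BacTiter-Glo luminescence, gave the measured signal.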
MBNL1-CUG inh: inhibitors of human MBNL1 binding to CUG repeat RNA; 280,000 compounds, 0.036% hits; Potency, µM (top dose mostly 57.5 µM), actives largely listed as inhibitors; TR-FRET MBNL1-His/biotin-(CUG)12 binding, 665/545 ratio; AID 2675; active = well fitted inhibition curve with a large enough effect in the signal ratio, with a control signal flat, not every such curve was filed as active; inconclusive = small, poorly fitted or top-dose-only effect, or effect the other way, or a change in a side signal; inactive = no such curve, though single readings can be large or run the other way; the % refers to the signal ratio
Target sequence (Q9NR56 whole entry, looked up): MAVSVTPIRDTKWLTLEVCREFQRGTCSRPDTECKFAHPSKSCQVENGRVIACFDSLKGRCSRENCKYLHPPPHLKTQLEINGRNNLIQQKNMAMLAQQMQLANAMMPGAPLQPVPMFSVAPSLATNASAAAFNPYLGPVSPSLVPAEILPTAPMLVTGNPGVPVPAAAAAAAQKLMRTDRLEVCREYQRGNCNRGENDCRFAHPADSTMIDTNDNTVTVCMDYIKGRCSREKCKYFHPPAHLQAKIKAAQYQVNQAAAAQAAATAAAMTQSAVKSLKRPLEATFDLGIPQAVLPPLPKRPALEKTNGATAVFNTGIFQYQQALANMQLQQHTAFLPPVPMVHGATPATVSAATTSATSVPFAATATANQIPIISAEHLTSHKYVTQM
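Inhibition of protein-RNA binding appears as loss of TR-FRET between terbium anti-His antibody on MBNL1-His and streptavidin-XL665 on biotin-(CUG)12. Activity is normalized to buffer-only and uninhibited-complex controls.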
GRP78 ERSR act: inducers of ER stress response in human glioma cells; AID 602332; Potency, µM, actives largely listed as activators; U87-MG GRP78 promoter luciferase reporter, 16 h; 420,000 compounds, 0.02% hits; note: series mostly up to about 76 µM; nearly all actives have a fitted effect of over 35% in size
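ERSR induction read as luciferase luminescence (Bright-Glo, 10 min at room temperature) in stably transfected human U87-MG glioma cells exposed to compounds for 16 h, using GRP78 as sensor.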
Hits are given with their value; - = inactive; ? = inconclusive; . = not tested or not shown; [ ] = dose if it differs, or a comment. Most compounds without a hit are left out; they make up all but 2% or so of the library. Unless noted, calls come from the whole dose curve; as a rule, active = well fitted curve in the direction sought with a large enough effect; inconclusive = small, poorly fitted or top-dose-only effect, or another doubt; inactive = no such curve, though single readings can be large; an effect the other way counts as inactive or inconclusive.

SMILES	FUS yeast rescue	TDP-43 yeast inh	Abeta yeast res	aSyn yeast inh	MBNL1-CUG inh	GRP78 ERSR act
O=C(c1cccc(F)c1F)N1CCCC(c2nc(-c3cccs3)no2)C1 (configuration not stated)	-	.	.	.	.	.
Oc1ccc2ccccc2c1SSc1c(O)ccc2ccccc12	.	.	.	-	.	-
CCOC(=O)c1sc(Nc2ccccc2Cl)nc1C	-	20µM	-	-	-	-
CC(=O)N(Cc1ccc2c(c1)OCO2)Cc1cc2ccc(C)cc2nc1-c1cccc(C)c1	.	.	.	.	.	-
COCc1c(C(=O)N2CCC(c3ccccc3)CC2)cnn1-c1nccc(-c2cc(C)sc2C)n1	.	.	.	.	.	-
COc1ccc(C/C(N)=N/OC(=O)Cc2ccccc2)cc1	-	15.8µM	-	-	-	-
O=C(Nc1cccc(Br)c1)c1ccccc1-c1ccccc1	-	15.8µM	?	-	?	-
O=C1c2ccccc2NC(c2ccc(-c3ccc(Br)cc3)o2)N1O (configuration not stated)	?	-	-	22µM	-	-
COC(=O)C1CN(Cc2ccc(F)cc2)CCS(=O)(=O)N1Cc1cn(Cc2ccc(Cl)cc2)nn1 (configuration not stated)	-	.	.	.	.	.
NC(=O)C1CCN(c2ncc(Br)s2)CC1	-	.	.	.	.	.
COc1cccc(C(=O)CC2(O)C(=O)N(Cc3ccccc3)c3ccccc32)c1 (configuration not stated)	-	-	-	.	.	-
Oc1ccccc1/C=N/NC(=S)NC1CC2CCC1C2 (configuration not stated)	?	?	?	?	-	-
COc1ccc(-c2nn3c(C4CCCCC4)nnc3s2)cc1OC	?	20µM	-	-	-	-
CC1CCCCC1NC(=O)COC(=O)c1ccc(N(C)C)cc1 (configuration not stated)	-	15.8µM	-	-	-	-
CC(C)C(=O)N1CCC1(C)C(=O)Nc1ccccc1OC(F)F (configuration not stated)	-	-	-	-	.	-
CCCCN(CC)C(=O)CSc1c2c(nc3ccc(Cl)cc13)CCCC2	-	22µM	-	.	.	-
COCCCNC(=S)N1CCN(c2nc(-c3ccccc3)cs2)CC1	-	35µM	?	-	-	-
OC(c1ccc2c(c1)CN(Cc1cccc3nccnc13)CCO2)C1CCCCC1 (configuration not stated)	.	.	.	.	.	-
CCc1nc(C)cn1S(=O)(=O)c1ccc([N+](=O)[O-])cc1	-	-	-	-	?	-
C/C(=N/NC(=O)CCC(=O)Nc1ccc(Br)cc1)c1ccc(Br)cc1	-	-	-	-	-	-
CN(C)C(=O)c1cccc(-c2cccc(-c3nc(C(=O)NCc4ccccc4)cc4c3[C@@H](CCO)N(S(=O)C(C)(C)C)C4)c2)c1 (some centres not stated)	35µM	-	-	-	.	-
O=[N+]([O-])c1nn(-c2ccccc2)n(O)c1=NCc1ccc2c(c1)OCO2	-	-	-	-	?	-
Cc1cccc(-c2nc3scc(CCNC(=O)c4ccccc4Cl)n3n2)c1	-	-[9.22 µM]	-	.	.	-
CCO/C=C1/C(=O)N(C)C(=O)c2cc(OC)ccc21	-	13µM	-	-	?	-
c1ccc(CCNc2ncnc3c2cnn3-c2ccccc2)cc1	-	15.8µM	-	-	-	-
SMILES	FUS yeast rescue	TDP-43 yeast inh	Abeta yeast res	aSyn yeast inh	MBNL1-CUG inh	GRP78 ERSR act
Cc1cc(C(=O)Nc2c(F)cc(F)cc2Br)cs1	-	12.6µM	-	-	-	-
CN(C)c1ccc(/C=C/c2cc(Cl)nc3ccccc23)cc1	.	.	.	.	.	-
CCCCNC(=O)C1C(c2ccccc2)=Nc2ccccc2N1C(=O)c1ccc(C(F)(F)F)cc1 (configuration not stated)	?	-	-	-	.	.
CC(=O)/C(N=Nc1nc2c([nH]1)c(=O)n(C)c(=O)n2C)=C(\C)O	2.2µM	-	-	-	-	-
COc1ccc(Br)c(C(=O)OCC(=O)NC(=O)NC2CCCC2)c1	-	18µM	-	?	.	-
CCc1c(C)sc(NC(=O)CC#N)c1C#N	10µM	-	-	-	-	-
Cc1ccc(-c2c(C(=O)NCc3ccccc3)oc(=O)c3ccccc23)cc1	-	-	-	-	-	-
Clc1ccccc1COc1ccccc1-c1nnco1	-	3.16µM	-	-	-	-
